# Screening data: PubChem BioAssay, National Center for Advancing Translational Sciences (NCATS)
# Pf growth 96h – inhibits malaria parasite growth, 96 h. P. falciparum luciferase reporter growth, 96 h. Potency, µM (top dose mostly 28.7 µM), hits mostly inhibitors. actives 6.9% (n = 320,000)
#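 P. falciparum expressing integrated firefly luciferase grown in erythrocytes (2% hematocrit, 0.05% parasitemia final) with compounds for 96 hours at 37 C, 5% CO2. Growth inhibition read as loss of luminescence after adding luciferase detection reagent.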
# HCMV antiviral – inhibitors of human cytomegalovirus; activity change, negative = inhibition, % at 57.5 µM; actives 4.5% (n = 410,000); HFF cells, HCMV-luciferase reporter, 72 h; stronger effect = lower value; in the data active = activity change below about -60%; inconclusive = no clear call, values can overlap the other calls; inactive = above about -39%
#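 Screen run at 2 compound doses on HFFs infected with reporter HCMV, MOI 1 PFU/cell. Luciferase activity from cell lysates at 72 h post infection gave inhibition relative to buffer-only and Salinomycin wells.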
# Sm TGR block – inhibitors of Schistosoma mansoni thioredoxin glutathione reductase; purified TGR, DTNB reduction, TNB absorbance 405 nm; Potency, µM (top dose mostly 114 µM), most hits filed as inhibitors; actives 3% (n = 360,000); AID 485364; note: nearly all actives have a fitted effect of over 60% in size
#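 TGR 20 nM + NADPH 100 uM (dispensed conc.), cpd preinc 15 min RT; start with NADPH (500 uM addition) then DTNB (15 mM addition). Kinetic TNB absorbance, 405 nm filter. Four-parameter Hill fit across titration.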
# SARS PLP yeast – blocks SARS-CoV papain-like protease in a yeast assay; actives 0.19% (n = 330,000); Potency, µM (series often up to 32.9 µM), most hits filed as activators; S. cerevisiae expressing SARS-CoV PLpro, growth rescue; calls by dose curve; note: nearly all actives have a fitted effect of over 55% in size
# Pf growth 48h – inhibits P. falciparum growth in the first generation, 48 h. actives 5.9% (n = 310,000). P. falciparum luciferase growth in erythrocytes, 48 h. Potency, µM (doses to about 28.7 µM), hits mostly inhibitors. AID 504832
#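 Here the parasites carry a stable luciferase gene and grow inside erythrocytes in Albumax-based RPMI medium with compound for one erythrocytic cycle. Activity is scored as loss of luminescent signal.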
# HCV inhibitor – blocks hepatitis C virus; Huh7.5.1 HCVcc-Cre infection, luciferase reporter, 44 h; Potency, µM (series often up to 41.8 µM), usual class: inhibitors; actives 3.4% (n = 340,000)
#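 Antiviral activity was scored by luciferase reporter output from cells infected with HCVcc-Cre (~0.5 moi) in presence of compound, 44 h infection period, cells seeded 1,000/well 4 h prior.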
# A number is an active result; n = inactive; u = inconclusive; x = not tested or not shown; [ ] = another dose, or the depositor's remark. Hits are enriched below; roughly 15% of the tested compounds scored in any of these assays. Unless noted, calls come from the whole dose curve; as a rule, active = well fitted curve in the direction sought with a large enough effect; inconclusive = small, poorly fitted or top-dose-only effect, or another doubt; inactive = no such curve, though single readings can be large; an effect the other way counts as inactive or inconclusive.
SMILES,Pf growth 96h,HCMV antiviral,Sm TGR block,SARS PLP yeast,Pf growth 48h,HCV inhibitor
CC(=O)Nc1nnc(-c2c(-c3c(Cl)cccc3Cl)noc2C)o1,n,n,n,n,n,n
O=C(O)c1cccc(NCc2ccncc2)c1,n,-61,n,n,x,x
COc1ccc(NC(=S)NC2CCCCCC2)c(OC)c1,n,-77.2,n,n,u,u
C=CCN1C(=O)NC(=O)/C(=C/C=C/c2ccccc2)C1=O,u,-112,10µM,n,n,n
CCCSc1ccc([C@@H]2[C@@H]3C(=O)N(C)C(=O)[C@@H]3[C@]3(C(=O)OC)CCCN23)cc1OC,8.28µM,x,20µM,n,11.7µM,u
CN(C)CCCNc1ncnc2sc(-c3ccccc3)cc12,u,n,n,n,u,u
CCc1nc2ccccc2c(C(=O)OCC(=O)Nc2cccc(S(=O)(=O)N3CCOCC3)c2)c1C,u,n,n,n,u,11.2µM
CC1CN(c2ccc([N+](=O)[O-])c(NCCOc3ccc(Cl)cc3)c2)CC(C)N1 (centres undefined),n,n,n,n,u,8.9µM
CCCCC1(CC(=O)OCC)C(=O)N(c2ccccc2)N(c2ccccc2)C1=O,15µM,n,n,n,u,n
O=C(COc1ccc2ccc(=O)oc2c1)Nc1cccc(S(=O)(=O)N2CCCCC2)c1,4.65µM,n,n,n,11.7µM,u
CC(C)NC(=O)c1cccc(NC(=O)CC2SC(N3CCCCC3)=NC2=O)c1 (centres undefined),n,n,n,n,u,n
O=C(/C=C/c1ccco1)N(Cc1ccccc1)C1CCS(=O)(=O)C1 (centres undefined),n,n,3.2µM,n,n,n
CCOC(=O)N1CCC(N2C(=O)c3ccccc3C2Nc2c(C)cccc2C)CC1 (centres undefined),u,n,n,n,x,n
CCCc1nn2c(=O)cc(CSCC(=O)Nc3ccccc3)nc2s1,u,n,n,n,n,n
O=C(c1ccccc1)c1ccc(C(=O)N2CCN(c3ccccc3O)CC2)cc1,x,-65,x,x,x,x
CC(=O)N(c1ccc(C)cc1)c1nc(C)cc(C)c1C#N,n,n,n,n,n,n
COc1ccc(NC(=O)COC(=O)C2CC2)cc1S(=O)(=O)N1CCCCC1,u,n,n,n,13.1µM,n
O=C(/C=C/c1ccco1)N(Cc1cccc(Cl)c1)C1CCS(=O)(=O)C1 (centres undefined),u,n,2.8µM,n,u,n
O=S(=O)(c1ccc(SCCOc2ccc(Br)cc2)nc1)N1CCCC1,u,u,n,n,u,5.6µM
COC(=O)C1=C(C)N(Cc2ccco2)C(=O)N[C@@H]1c1ccccc1,n,n,35.5µM,n,n,n
O=C(c1nc[nH]c1C(=O)N1CCN(c2ccccc2)CC1)N1CCN(c2ccccc2)CC1,n,n,n,n,n,3.5µM
COC(=O)C1=CN(CCCN2CCCC2=O)C=C(C(=O)OC)C1c1ccccc1C(F)(F)F,x,-65.0,n,n,u,n
COC(=O)c1sc(=S)n(-c2ccccc2OC)c1N,u,n,n,n,n,n
Cc1ccc2c(c1)c1c3n2CCCNC3CCC1 (centres undefined),n,n,n,n,x,u
CC(=O)c1ccc(OCC(=O)Nc2cccc(S(=O)(=O)N3CCCC3)c2)cc1,4.15µM,n,n,n,u,u
SMILES,Pf growth 96h,HCMV antiviral,Sm TGR block,SARS PLP yeast,Pf growth 48h,HCV inhibitor
COc1ccccc1/C=C1\SC(=S)N(CCC(=O)Nc2cc(C)on2)C1=O,9.28µM,n,n,n,n,u
CC(OC(=O)C1CCN(c2ccc(C(F)(F)F)cn2)CC1)C(=O)Nc1ccc(S(N)(=O)=O)cc1 (centres undefined),13µM,n,n,n,u,x
O=c1cc(N/N=C/c2ccccc2)[nH]c(=O)[nH]1,x,n,x,x,x,n
Cc1cn([C@H]2C[C@H](O)[C@@H](CCC(=O)NC(c3ccccc3)c3ccccc3)O2)c(=O)[nH]c1=O,x,n,x,x,x,n
CCOC(=O)c1cnc(SC)nc1Sc1cc(Cl)ccc1Cl,10µM,n,n,n,u,n
Cc1nnc(SCC(=O)NNC(=O)c2ccc(Br)cc2)n1C,u,n,n,n,n,n
COc1ccc(NC(=O)COCc2cc(-c3ccco3)on2)cc1Cl,x,n,n,x,x,x
CCCCn1c(CCCNC(=O)c2cccc(C)c2)nc2ccccc21,x,n,n,x,x,x
CN(CC(=O)Nc1ccc(S(=O)(=O)N2CCCC2)cc1)Cc1cccc(Cl)c1Cl,9.3µM,n,n,n,n,n
O=C(Cn1ncn2cccc2c1=O)N1CCCCC1,n,n,n,n,n,n
CN(C)c1cccc(C(=O)OCCNC(=O)c2cccc(S(=O)(=O)N3CCOCC3)c2)c1,u,n,n,n,u,10µM
N#CCCN1CCN(S(=O)(=O)c2ccc(S(=O)(=O)N3CCCCCC3)cc2)CC1,n,n,n,n,n,n
CCOC(=O)N1C2=NC(C(=O)OC)=C(C(=O)OC)[C@@H]3N(C)c4ccc(OC)cc4[C@]23C[C@H]1C(=O)OC,x,n,x,x,x,n
COc1ccc(C(CCN2CCCCC2)c2c(OC)cc(OC)c3c(-c4ccccc4)cc(=O)oc23)cc1 (centres undefined),9.3µM,n,n,n,10µM,2.8µM
O=C(NCc1ccco1)/C(=C\c1ccco1)NC(=O)c1cccs1,u,n,28.2µM,n,n,n
O=C1N/C(=C/c2cccs2)C(=O)N1Cc1ccccc1F,u,n,n,n,n,n
COc1ccc(NC(=O)c2nnn(-c3ccc(C(C)C)cc3)c2C)c(OC)c1,x,n,n,x,x,x
CCOC(=O)CNC1CC(=O)N(c2ccc(Br)cc2)C1=O (centres undefined),n,n,10µM,n,u,n
COc1cccc(CNS(=O)(=O)c2ccc3c(c2)CCN3C(=O)C2CCC2)c1,x,n,n,x,x,x
Cc1ccc(C(=O)N2CCN(c3cc(=O)[nH]nc3-c3ccccc3)CC2)cc1,12µM,n,n,n,u,n
O=C(C[n+]1ccc2ccccc2c1)c1ccc2ccc3ccccc3c2c1,x,n,x,x,x,x
O=C(NCCc1ccc(O)cc1)c1[nH]c(C(F)(F)F)nc1-c1ccccc1,x,n,x,x,x,x
CCOc1ccc(-c2nnc(SCC(=O)NC3CC3)o2)cc1,u,n,n,n[6.58 µM],u,n
Cc1ccccc1NC(=O)Cn1c(=O)oc2cc(Br)ccc21,x,n,n,x,x,x
CCOC(=O)[C@]12Cc3cc(Cl)ccc3[C@H]1N(C)C(=O)c1cc(OC)ccc12,x,-96,x,x,x,x
